EphB4 ephrin blk: antagonists of human EphB4-ephrin-B2 interaction. EphB4 LBD / TNYL-RAW-Alexa532 peptide, fluorescence polarization. inhibition, % at 7 µM. 97,000 compounds, 0.15% hits. AID 720;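 active means inhibition above the screen-wide mean inhibition plus 3 SD, cut at about 15% in these data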;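 further: 0% = DMSO wells and 100% = excess unlabeled TNYL-RAW peptide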
CYP2C19 act: cytochrome P450 2C19 (human) activation; P33261; recombinant CYP2C19, luciferin-H EGE luminescence; stronger effect = higher value; 0 = fully inhibited enzyme, 1 = untreated enzyme; activation factor at 5 µM; 96,000 tested, under 10 active;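 active means activation factor of at least 2 at 5 µM in the primary screen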;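 further: 0 = wells with 2.5 mM tranylcypromine and 1 = vehicle-only wells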
CYP2C9 activ: CYP2C9 (human) activation; recombinant CYP2C9, luciferin-H conversion, luminescence; stronger effect = higher value; factor 1 = untreated enzyme, 0 = blocked; 96,000 compounds, 1.4% hits; activation factor at 5 µM; AID 1024;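 active means activation factor of 2 or more for CYP2C9 at a 5 µM dose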;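 further: 0 = sulfaphenazole-blocked wells and 1 = vehicle-only wells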
Target sequence (P11712 whole entry, looked up): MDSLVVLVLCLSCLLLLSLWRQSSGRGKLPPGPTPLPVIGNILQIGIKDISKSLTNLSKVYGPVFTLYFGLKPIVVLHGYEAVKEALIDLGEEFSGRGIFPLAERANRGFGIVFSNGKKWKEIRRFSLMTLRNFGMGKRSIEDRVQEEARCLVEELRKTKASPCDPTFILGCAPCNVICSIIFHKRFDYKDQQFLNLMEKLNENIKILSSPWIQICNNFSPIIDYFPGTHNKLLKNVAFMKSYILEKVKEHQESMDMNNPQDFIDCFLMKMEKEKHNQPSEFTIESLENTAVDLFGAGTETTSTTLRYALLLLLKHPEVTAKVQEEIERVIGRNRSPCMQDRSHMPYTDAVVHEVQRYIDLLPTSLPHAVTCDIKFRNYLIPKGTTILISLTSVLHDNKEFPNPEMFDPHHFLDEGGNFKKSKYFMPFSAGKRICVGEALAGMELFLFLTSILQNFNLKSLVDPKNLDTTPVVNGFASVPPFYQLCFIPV
CYP2C19 inhib: inhibitors of human CYP2C19 | inhibition, % at 5 µM | P33261 | CYP2C19 Supersomes, luciferin-H EGE luminescence, 30 min | AID 778 | 96,000 compounds, 21% hits;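 active means CYP2C19 inhibition above a set limit at 5 µM in the primary screen, cut at about 50% in these data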;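 further: plate controls were negative control wells for no effect and 2.5 mM tranylcypromine positive control for full effect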
CYP2C9 inh: blocks human cytochrome P450 2C9 | P11712 | CYP2C9 Supersomes, luciferin-H conversion, luminescence | inhibition, % at 5 µM | 96,000 compounds, 20% hits;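 active means blocking of liver enzyme CYP2C9 beyond about 50% at 5 µM, limit read from the data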
The depositor's hits bear a star. Most compounds without a hit are left out; they make up all but 27% or so of the library.

For CCCCOC(=O)C1=C(C)Nc2ncnn2C1c1ccc(OC)c(OC)c1OC (stereo unspecified) the results were EphB4 ephrin blk 0.
For O=C(Nc1ncccc1Cl)C(Sc1ccccc1)c1ccccc1 (stereo unspecified) the results were EphB4 ephrin blk 10, CYP2C19 act 0.4, CYP2C9 activ 0.5, CYP2C19 inhib 58* and CYP2C9 inh 55*.
Screening CC1=C(C(=O)Nc2cccc(C)n2)C(c2ccc3c(c2)OCO3)C2=C(CC(c3ccco3)CC2=O)N1 (stereo unspecified) returned EphB4 ephrin blk -1, CYP2C19 act 0.1, CYP2C9 activ 0.1, CYP2C19 inhib 86* and CYP2C9 inh 94*.
`CCc1ccc2c(c1)cc(CN(C(=S)Nc1ccccc1)C1CC1)c1nnnn12` gave EphB4 ephrin blk -4, CYP2C19 act 0.9, CYP2C9 activ 0.5, CYP2C19 inhib 10 and CYP2C9 inh 48.
Fc1cccc(C[n+]2csc3ccccc32)c1 was read as EphB4 ephrin blk -8, CYP2C19 act 0.6, CYP2C9 activ 0.4, CYP2C19 inhib 37 and CYP2C9 inh 62*.
For CN(CCNC(=O)C1(O)c2ccccc2NC(=O)N1c1ccccc1)Cc1ccccc1 (stereo unspecified) the results were CYP2C19 act 1, CYP2C9 activ 0.7, CYP2C19 inhib 3 and CYP2C9 inh 33.
CC(C)NC(=O)c1onc(CSc2ccc(Cl)cc2)c1C(=O)O was read as EphB4 ephrin blk -6, CYP2C19 act 0.8, CYP2C9 activ 0.3, CYP2C19 inhib 19 and CYP2C9 inh 70*.
`O=C(COc1ccccc1)NCC(=O)NC1=NCCS1` gave EphB4 ephrin blk 4, CYP2C19 act 0.8, CYP2C9 activ 1.1, CYP2C19 inhib 20 and CYP2C9 inh -6.
Screening O=C(Nc1cccnc1)C1CCCN(S(=O)(=O)c2cccc3nsnc23)C1 (stereo unspecified) returned EphB4 ephrin blk 3, CYP2C19 act 0.3, CYP2C9 activ 0.3, CYP2C19 inhib 69* and CYP2C9 inh 70*.
`Cn1c(=O)c2c(nc(OCc3cccnc3)n2Cc2c(F)cccc2Cl)n(C)c1=O` gave EphB4 ephrin blk -5, CYP2C19 act 0.8, CYP2C9 activ 0.5, CYP2C19 inhib 17 and CYP2C9 inh 52*.
`CC1CN(CC(=O)Nc2cccc(C(=O)Nc3cccc(C(F)(F)F)c3)c2)CC(C)O1` (stereo unspecified) gave EphB4 ephrin blk 1, CYP2C19 act 0.5, CYP2C9 activ 0.2, CYP2C19 inhib 54* and CYP2C9 inh 77*.
`Cc1ccc(Nc2cnn(C34CC5CC(CC(CC(=O)O)(C5)C3)C4)c(=O)c2Cl)cc1C` gave EphB4 ephrin blk -1, CYP2C19 act 0.9, CYP2C9 activ 1, CYP2C19 inhib 6 and CYP2C9 inh 0.
For Cc1cc(C)c(S(=O)(=O)N2CCN(c3nc4c(c(=O)n(C)c(=O)n4C)n3C)CC2)c(C)c1 the results were CYP2C19 act 0.9, CYP2C9 activ 0.8, CYP2C19 inhib 9 and CYP2C9 inh 22.
Screening O=C(N/N=C/c1cccc(Cl)c1Cl)Nc1ccccc1 returned EphB4 ephrin blk -1.
`CC1(C)CN2C(=S)N(c3ccccc3)C(c3ccccc3)N2C1` (stereo unspecified) gave EphB4 ephrin blk -5, CYP2C19 act 0.3, CYP2C9 activ 0.3, CYP2C19 inhib 67* and CYP2C9 inh 66*.
For O=C1CCc2cc(S(=O)(=O)N3CCC(C(=O)NC4CCCc5ccccc54)CC3)ccc2N1 (stereo unspecified) the results were EphB4 ephrin blk -7, CYP2C19 act 0.9, CYP2C9 activ 0.9, CYP2C19 inhib 12 and CYP2C9 inh 5.
O=C1CC(C(=O)Nc2ccccc2)C2(CCCCC2)O1 (stereo unspecified) was read as EphB4 ephrin blk -4, CYP2C19 act 0.8, CYP2C9 activ 0.7, CYP2C19 inhib 18 and CYP2C9 inh 31.
CSC1=NCCN1C(=O)C(C)(C)Oc1ccc(Cl)cc1 was read as EphB4 ephrin blk 12.
CCc1ccc2oc(-c3cc(N)cc(C)c3O)nc2c1 was read as EphB4 ephrin blk -4, CYP2C19 act 0, CYP2C9 activ 0.1, CYP2C19 inhib 95* and CYP2C9 inh 94*.
Screening CCOC(=O)c1c(NC(=O)C2CCCO2)sc2c1CCC2 (stereo unspecified) returned EphB4 ephrin blk 5, CYP2C19 act 1, CYP2C9 activ 0.8, CYP2C19 inhib 2 and CYP2C9 inh 25.
For Cn1c2ccc(F)cc2c2ncn(Cc3ccco3)c(=O)c21 the results were EphB4 ephrin blk 2, CYP2C19 act 0.5, CYP2C9 activ 0.4, CYP2C19 inhib 51* and CYP2C9 inh 61*.
